Consider nine compounds from PubChem BioAssay (NCI).

Compounds without any hit were thinned out: in the full panel of roughly 83,000, 20% have a hit.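 48-hour exposure, single concentration, 96-well plates; percent growth endpoint where 0 means no net growth. Active: below 10.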 Unmarked numbers belong to inactive results. The source made the active and inactive calls.

Test systems include SK-MEL-2 melanoma; SN12C renal; UO-31 renal; TK-10 renal; CAKI-1 renal; A498 renal; MOLT-4 leukemia; SR leukemia; RPMI-8226 leukemia; OVCAR-8 ovarian; OVCAR-5 ovarian; OVCAR-4 ovarian; SK-OV-3 ovarian; IGROV1 ovarian; OVCAR-3 ovarian; HS 578T breast; NCI/ADR-RES ovarian; EKVX NSCLC; ACHN renal; CCRF-CEM leukemia.
What all share (assay): NCI-60 one-dose screen, 48 h (100 = growth as untreated, 0 = no growth, -100 = all killed)
What all share (conditions): 10 µM unless noted

As for `C=CCN1CCCC1=O`, the growth in the test on SK-MEL-2 melanoma was 161%; in the test with SN12C renal, 94.2%; with UO-31 renal, 101%; in the test on TK-10 renal, 90.2%; in the test on CAKI-1 renal, 95.8%; with A498 renal it was 91%. Moreover, the growth with MOLT-4 leukemia was 93.8%; with SR leukemia it was 90.2%; in the test with RPMI-8226 leukemia, 96.6%; with OVCAR-8 ovarian, 110%; in the test on OVCAR-5 ovarian it was 124%; in the test on OVCAR-4 ovarian it was 94.8%. The growth in the test with SK-OV-3 ovarian was 92.9%; in the test with IGROV1 ovarian it was 114%; in the test on OVCAR-3 ovarian, 128%; in the test with HS 578T breast, 109%; with NCI/ADR-RES ovarian, 110%.
Turning to `CCOc1ccc(C(=O)O)cc1`, the growth is 99.6% in the test with EKVX NSCLC; 113% in the test on SN12C renal; 102% with UO-31 renal; 99.6% in the test with TK-10 renal; 109% in the test with ACHN renal; 97.9% in the test with CAKI-1 renal. For the same compound, the growth with A498 renal is 84.7%; with CCRF-CEM leukemia it was 105%; with MOLT-4 leukemia, 116%; in the test with SR leukemia it was 99.4%; with RPMI-8226 leukemia it was 103%; with OVCAR-8 ovarian, 106%. Further, the growth is 105% in the test with OVCAR-5 ovarian; 103% in the test with OVCAR-4 ovarian; 98.8% in the test with SK-OV-3 ovarian; 113% in the test with IGROV1 ovarian; 115% with OVCAR-3 ovarian; 95.3% with HS 578T breast. The growth with NCI/ADR-RES ovarian is 105%.
As to `CCCC(OC(C)=O)c1ccc2c(c1)OCO2` (stereo not drawn), the growth in the test with EKVX NSCLC is 117%; in the test with SN12C renal, 106%; with UO-31 renal it was 86.8%; in the test with TK-10 renal, 106%; in the test on ACHN renal, 111%; in the test with CAKI-1 renal it was 101%. Besides, the growth in the test on A498 renal was 96.7%; with CCRF-CEM leukemia it was 105%; in the test on MOLT-4 leukemia, 107%; in the test on SR leukemia, 103%; in the test with RPMI-8226 leukemia it was 107%; with OVCAR-8 ovarian, 99%. Besides, the growth with OVCAR-5 ovarian is 106%; in the test on OVCAR-4 ovarian, 110%; in the test with SK-OV-3 ovarian, 105%; in the test on IGROV1 ovarian, 104%; with OVCAR-3 ovarian, 105%; in the test with HS 578T breast, 99.6%. Also, the growth with NCI/ADR-RES ovarian is 104%.
As to `O=C(O)Cc1cccc2ccccc12`, the growth was 101% in the test with EKVX NSCLC; 121% with SN12C renal; 93.6% in the test on UO-31 renal; 102% in the test with TK-10 renal; 103% with ACHN renal; 94.6% in the test with CAKI-1 renal. Moreover, the growth was 106% in the test with A498 renal; 9.03% (active) with MOLT-4 leukemia; 94.5% with SR leukemia; 104% with RPMI-8226 leukemia; 110% in the test with OVCAR-8 ovarian; 102% in the test with OVCAR-5 ovarian. The growth was 122% in the test with OVCAR-4 ovarian; 103% in the test on SK-OV-3 ovarian; 112% in the test with IGROV1 ovarian; 111% in the test on OVCAR-3 ovarian; 100% in the test on NCI/ADR-RES ovarian.
In the case of `NC(CSSCC(N)C(=O)O)C(=O)O` (stereo not drawn), the growth in the test with EKVX NSCLC is 21.9%; with SN12C renal, -11.2% (active); in the test with UO-31 renal, 13.9%; in the test with TK-10 renal, 20.4%; in the test with ACHN renal it was -37.8% (active); in the test on CAKI-1 renal it was 11.4%. Moreover, the growth was -7.36% (active) in the test with A498 renal; -10.1% (active) with CCRF-CEM leukemia; -9.51% (active) in the test on MOLT-4 leukemia; -20.7% (active) in the test on SR leukemia; 53.6% in the test on RPMI-8226 leukemia; 2.42% (active) with OVCAR-8 ovarian. For the same compound, the growth with OVCAR-5 ovarian was -5.59% (active); with OVCAR-4 ovarian it was 35.4%; with IGROV1 ovarian, 31.8%; with OVCAR-3 ovarian, 4.66% (active); in the test with HS 578T breast, 50.3%; in the test on NCI/ADR-RES ovarian, 84.8%.
For the compound `COc1cccc2c1Cc1ccccc1-2`, the growth in the test on EKVX NSCLC was 102%; with SN12C renal, 108%; with UO-31 renal it was 88.6%; with TK-10 renal, 134%; in the test with ACHN renal, 114%; in the test with CAKI-1 renal, 98.3%. In addition, the growth in the test with CCRF-CEM leukemia is 104%; in the test on MOLT-4 leukemia it was 113%; in the test with SR leukemia it was 121%; with RPMI-8226 leukemia, 99.8%; with OVCAR-8 ovarian, 112%; with OVCAR-5 ovarian it was 107%. Also, the growth with OVCAR-4 ovarian is 98.9%; with SK-OV-3 ovarian it was 115%; in the test on IGROV1 ovarian, 115%; with OVCAR-3 ovarian it was 112%; with HS 578T breast it was 103%; in the test on NCI/ADR-RES ovarian it was 98.6%.
As for `O=c1[nH]c(=O)c2cc(Cl)cc(Cl)c2[nH]1`, the growth with EKVX NSCLC is 92.7%; in the test with SN12C renal, 91%; in the test with UO-31 renal, 75.3%; with TK-10 renal it was 97.6%; in the test on ACHN renal it was 103%; in the test on CAKI-1 renal it was 92%. For the same compound, the growth is 121% with A498 renal; 99.6% in the test on CCRF-CEM leukemia; 95.7% in the test with MOLT-4 leukemia; 94.3% in the test with SR leukemia; 104% with RPMI-8226 leukemia; 101% with OVCAR-8 ovarian. For the same compound, the growth with OVCAR-5 ovarian was 116%; in the test with OVCAR-4 ovarian, 101%; in the test on SK-OV-3 ovarian it was 118%; in the test on IGROV1 ovarian, 90.6%; in the test with OVCAR-3 ovarian it was 126%; in the test with NCI/ADR-RES ovarian, 131%.
As to `CCC(=O)Oc1c(C)cc(O)c2ccccc12`, the growth was 97% with EKVX NSCLC; 93.3% in the test on SN12C renal; 51.8% with UO-31 renal; 132% in the test with TK-10 renal; 77.5% in the test with ACHN renal; 95.1% with CAKI-1 renal. Also, the growth in the test on A498 renal is 101%; in the test with MOLT-4 leukemia, 64%; in the test on SR leukemia it was 80.7%; in the test with RPMI-8226 leukemia it was 54.6%; in the test with OVCAR-8 ovarian, 81.4%; in the test on OVCAR-5 ovarian it was 105%. The growth with OVCAR-4 ovarian was 82.3%; with SK-OV-3 ovarian, 104%; with IGROV1 ovarian, 88.2%; with OVCAR-3 ovarian it was 72.6%; in the test with HS 578T breast, 91.2%; with NCI/ADR-RES ovarian it was 85.2%.
Consider `Cc1cc(NC(=O)c2ccccc2)c(Cl)cc1N`, for which the growth with EKVX NSCLC was 107%; in the test on SN12C renal it was 100%; in the test with UO-31 renal, 86.6%; in the test on TK-10 renal, 141%; with ACHN renal, 98.8%; with CCRF-CEM leukemia it was 47.9%. Further, the growth in the test with OVCAR-8 ovarian was 95.9%; with OVCAR-5 ovarian it was 103%; in the test with OVCAR-4 ovarian, 97.5%; with SK-OV-3 ovarian, 107%; in the test on IGROV1 ovarian, 33.3%; in the test on OVCAR-3 ovarian, 119%. The growth in the test on HS 578T breast was 109%; with NCI/ADR-RES ovarian it was 102%.
